Inconclusive results are not listed. The source made the active and inactive calls. Unless noted, calls follow the shape of the dose curve; as a rule, active = well fitted curve in the direction sought with a large enough effect; inconclusive = small, poorly fitted or top-dose-only effect, or another doubt; inactive = no such curve, though single readings can be large; an effect the other way counts as inactive or inconclusive.
Key:
[1] = molecular target: Lysosomal acid glucosylceramidase (Homo sapiens) (UniProt P04062); assay: Glucocerebrosidase-p2 (AID 348; in the data active = potency below about 10 µM; also: potency is read from the fitted curve at half-maximal effect); conditions: purified GBA, blue fluorogenic substrate, 40 min
In short: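 Normal human glucocerebrosidase (0.2 nM) with blue fluorogenic substrate (80 uM final) in citrate/phosphate pH 5.9 with 10mM sodium taurocholate, 0.01% tween-20; 40 min RT, NaOH/glycine stop; fluorescence Ex 365/Em 440; AC50 from a titration from 0.6 nM upwards.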

[2] = AP1 Signaling Pathway (AID 357; active = well fitted curve in either direction with a large enough effect, not every such curve was filed as active;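 also: ME-180 reporter cells stimulated with EGF at its EC50 level; % is scaled to controls: 0 for no effect and ±100 for the full control effect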); conditions: ME-180 AP-1-bla reporter, EGF-induced, beta-lactamase ratio, 5 h; at 7.69 µM (top of the series) unless noted
In short: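 In this screen, ME-180 cells in Opti-MEM with 0.5% dialyzed FBS received EC50 EGF and compound titrations for 5 h. AP-1 reporter beta-lactamase was detected via CCF4 ratio, giving AC50 for positive and negative modulators.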

[3] = NFAT Signaling Pathway (AID 444; active = well fitted curve in either direction with a large enough effect, not every such curve was filed as active;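 also: carbachol stimulus at about its EC50 of 1 µM final; % is scaled to controls: 0 for no effect and ±100 for the full control effect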); conditions: Jurkat NFAT-bla M1, carbachol, beta-lactamase ratio, 5 h; at 7.69 µM (top of the series) unless noted
In short: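 Read-out: CCF4 FRET ratio (460 nm/530 nm) after 1 h RT dye loading, used for %activity and AC50 from titration series. Cells: Jurkat NFAT-β-lactamase/M1 line, treated with compound plus 1 uM carbachol for 5 h, 37 °C.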

[4] = Stat Signaling Pathway (AID 446; active = well fitted curve in either direction with a large enough effect, not every such curve was filed as active;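 also: ME-180 cervical cancer cells given 40 pM IL-6 alongside compound; SIE-controlled beta-lactamase reporter measured as 460/530 nm FRET emission ratio; % is scaled to controls: 0 for no effect and ±100 for the full control effect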); conditions: ME-180 (cervical carcinoma) SIE beta-lactamase reporter, IL-6 stimulated, 5 h; at 7.69 µM (top of the series) unless noted
In short: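 Emission at 460 and 530 nm (excitation 405 nm) reports SIE-controlled beta-lactamase in ME-180 cells. Cells received compound with 40 pM IL-6 for 5 hrs at 37 C; data scaled between 300 pM IL-6 and 125 nM JAK-inhibitor controls.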

[5] = molecular target: Glucocorticoid receptor (Homo sapiens) (UniProt P04150); assay: GR-GFP Redistribution (AID 450;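 active = compounds whose dose series gives a full or clear partial fitted curve of increased nuclear translocation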; also: potency is read from the fitted curve at half-maximal effect); conditions: U2OS GR-GFP nuclear translocation, laser cytometry, 2 h
[6] = molecular target: Glucocorticoid receptor (Homo sapiens) (UniProt P04150); assay: GR-EFC Redistribution (AID 451; calls by dose curve; also: potency is read from the fitted curve at half-maximal effect); conditions: CHO-K1 GR-EFC translocation, beta-gal luminescence, 2 h
In short: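 Translocation of GR-ED fusion to nuclear EA restores b-gal, read by luminescence after 1 h room-temperature detection. Engineered CHO-K1 biosensor cells, 1,000/well, exposed 2 h at 37 C to titrations up to 46 uM final.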

[7] = molecular target: Mitogen-activated protein kinase 10 (Mus musculus) (UniProt Q61831); assay: JNK3 AlphaScreen Assay (AID 530; active = well fitted curve in either direction with a large enough effect, not every such curve was filed as active;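 also: kinase came from lysate of stimulated human HepG2 cells; signal reports phosphorylation of biotinylated GST-cJun 1-79 at Ser73 with 10 µM ATP; % is scaled to controls: 0 for no effect and ±100 for the full control effect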); conditions: JNK3 lysate, c-Jun phosphorylation; series mostly up to 57.1 µM
In short: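 Kinase buffer: 20 mM Tris-HCl pH 7.6, 10 mM MgCl2, 1 mM DTT, 0.1 mM Na3VO4, 0.01% Tween-20; ATP 10 uM. Substrate biotin-GST-cJun(1-79), enzyme from activated HepG2 lysates. Detection by Ser73 phospho-antibody AlphaScreen.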

[8] = molecular target: Dual specificity protein kinase CLK4 (Homo sapiens) (UniProt Q9HAZ1); assay: qHTS Assay for Inhibitors of CDC-like Kinase 4 (Kinase-Glo Assay) (AID 1770); conditions: recombinant Clk4, Kinase-Glo ATP depletion luminescence; series mostly up to 66.7 µM; also: nearly all actives have a fitted effect of over 65% in size; also: potency is read from the fitted curve at half-maximal effect
In short: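 Inhibition was judged from remaining ATP, measured by Ultra-Glo luciferase bioluminescence after Clk4 (25 nM) had acted on RS peptide at 1 uM ATP for 4.5 hours, room temperature.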

[9] = molecular target: Dual specificity protein kinase CLK4 (Homo sapiens) (UniProt Q9HAZ1); assay: qHTS Assay for Inhibitors of CDC-like Kinase 4 (ADP-Glo Assay) (AID 1771); conditions: recombinant CLK4, ADP-Glo luminescence; series mostly up to 80 µM; also: nearly all actives have a fitted effect of over 70% in size; also: potency is read from the fitted curve at half-maximal effect
In short: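 In this ADP-Glo format, 1 uM ATP and 100 uM RS peptide served as substrates for 25 nM Clk4 in Mg2+/EGTA/DTT/Triton buffer; reactions ran 1 hr at room temperature before luminescent ADP quantification.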

[10] = molecular target: Dual specificity protein kinase CLK4 (Homo sapiens) (UniProt Q9HAZ1); assay: qHTS Assay for Inhibitors of CDC-like Kinase 4 (ADP-FP Assay) (AID 1795); conditions: Transcreener ADP fluorescence polarization; series mostly up to 50 µM; also: nearly all actives have a fitted effect of over 60% in size; also: potency is read from the fitted curve at half-maximal effect
In short: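 Inhibition of ADP formation by 6.25 nM Clk4 is measured using 1 uM ATP and 100 uM RS repeat peptide over one hour. Produced ADP displaces a fluorescent tracer from antibody, lowering polarization.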

[11] = Counterscreen qHTS for small molecule stabilizers of the endoplasmic reticulum resident proteome: GLuc-NoTag assay (AID 1508627); conditions: Gaussia luciferase NoTag secretion counterscreen, luminescence, thapsigargin 100 nM for final 4 h; series mostly up to 76.4 µM; also: potency is read from the fitted curve at half-maximal effect;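 as to activity change, negative = inhibition: SH-SY5Y cells given compound then 100 nM thapsigargin to empty ER calcium; 0% = thapsigargin alone and -100% = DMSO vehicle control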
In short: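 Counterscreen line: SH-SY5Y-GLuc-NoTag cells, treated with compound 19 hr before a 4 hr, 100 nM thapsigargin calcium depletion. Secreted Gaussia luciferase in the medium was measured by luminescence after coelenterazine was added (0.07x final), with cells unlysed.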

[12] = Confirmatory qHTS for small molecule stabilizers of the endoplasmic reticulum resident proteome: Secreted ER Calcium Modulated Protein (SERCaMP) assay (AID 1508628); conditions: SERCaMP secreted luciferase ER calcium/proteostasis reporter; series mostly up to 76.3 µM; also: nearly all actives have a fitted effect of over 40% in size; also: potency is read from the fitted curve at half-maximal effect
In short: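 GLuc-SERCaMP-expressing SH-SY5Y cells, pretreated 16 h with compound, are challenged with thapsigargin to empty ER calcium stores; after 4 h, coelenterazine is added directly to the medium and luminescence is imaged.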

[13] = molecular target: Cytochrome P450 1A2 (Homo sapiens) (UniProt P05177); assay: p450-cyp1a2 (AID 410; calls by dose curve; also: potency is read from the fitted curve at half-maximal effect); conditions: recombinant CYP1A2, luciferin-ME demethylation, luminescence; series mostly up to 57 µM
In short: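 Read-out is luminescence from luciferin produced by CYP1A2 demethylation of Luciferin-ME (100uM, at Km). Detection reagent stopped the 60 min NADPH-dependent reaction; signals were normalized to 57 uM furafylline.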

[14] = molecular target: 3',5'-cyclic-AMP phosphodiesterase 4B (Homo sapiens) (UniProt Q07343); assay: qHTS Assay for Inhibitors of PDE-IV (AID 607; active = well fitted activation curve with a large enough effect in the main read-out, with a control signal flat, not every such curve was filed as active; also: % of control where 0% means no effect); conditions: HEK293 ACTOne CNG channel cells, membrane potential fluorescence; series mostly up to 22.9 µM
In short: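 The readout is membrane depolarisation from a cAMP-sensing CNG channel, detected with a potential dye at ex 535/em 590. Cells were HEK293-derived (endogenous PDE-IV) at 1000 cells/well, titrated up to 22.9 uM final.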

[15] = molecular target: Cytochrome P450 3A4 (Homo sapiens) (UniProt P08684); assay: qHTS Assay for Activators of Cytochrome P450 3A4 (AID 885); conditions: recombinant CYP3A4, Luciferin-PPXE luminescence, 60 min; series mostly up to 57.1 µM; also: nearly all actives have a fitted effect of over 65% in size
In short: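 Activators are scored by enhanced luminescence from CYP3A4 conversion of luciferin-PPXE (25uM, equal to KM) to luciferin, after 60 min at RT with an NADPH-regenerating system.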

[16] = qHTS Assay for Lipid Storage Modulators (AID 1519; calls by dose curve); conditions: Drosophila S3 cells, BODIPY lipid droplet/cell ratio, laser cytometry, cells loaded with oleic acid; for activity change, negative = inhibition: at 57.5 µM (top of the series)
In short: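 Cells seeded at 5,000 per well were treated with compounds over a concentration series and loaded with oleic acid (400 uM, as added). Lipid droplet fluorescence (488 nm excitation, 500-530 nm channel) was read by laser-scanning cytometry and normalized to 20 uM Triacsin C.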

[17] = molecular target: Ubiquitin carboxyl-terminal hydrolase 1 (Homo sapiens) (UniProt O94782); assay: Inhibitors of USP1/UAF1: Pilot qHTS (AID 504865); conditions: purified USP1/UAF1, Ub-rhodamine cleavage fluorescence; series mostly up to 54.9 µM;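 also: rhodamine fluorescence freed from ubiquitin-rhodamine substrate followed over time; top concentration of the series differs between compounds; % is scaled to controls: 0 for no effect and ±100 for the full control effect; nearly all actives have a fitted effect of over 35% in size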
In short: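 Kinetic fluorescence assay: 1nM USP1/UAF1, 15 min compound preincubation, then 150nM Ub-Rho; 480/540 nm.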

[18] = Cell Viability qHTS for small molecule stabilizers of the endoplasmic reticulum resident proteome (AID 1508629); conditions: cell viability counter-screen, 100 nM thapsigargin for final 4 h
[19] = Confirmation and Secondary Assay for Modulators of Hemoglobin Beta Chain Splicing at IVS2 654 locus (AID 910); conditions: HeLa EGFP-654 splicing reporter, GFP fluorescence, 48 h; series mostly up to 38.3 µM;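 also: HeLa cells stably carrying EGFP split by mutant beta-globin IVS2-654 intron; per-well total GFP intensity by laser scanning cytometry after 2-day treatment; % of control where 0% means no effect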
In short: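 Readout: per-well total peak green fluorescence (488 nm ex, 500–520 nm em) from objects 5–250 µm, reflecting correct splicing of an EGFP-654 reporter. Compounds were applied for 2 days at 37 °C to overnight-plated HeLa EGFP-654 cells; controls were DMSO and 500 nM IVS2-654 PNA.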

[20] = measured here: cell count channel max response
[21] = measured here: lipid channel max response

Chain of Cytochrome P450 1A2 (Homo sapiens) (P05177 whole entry, looked up): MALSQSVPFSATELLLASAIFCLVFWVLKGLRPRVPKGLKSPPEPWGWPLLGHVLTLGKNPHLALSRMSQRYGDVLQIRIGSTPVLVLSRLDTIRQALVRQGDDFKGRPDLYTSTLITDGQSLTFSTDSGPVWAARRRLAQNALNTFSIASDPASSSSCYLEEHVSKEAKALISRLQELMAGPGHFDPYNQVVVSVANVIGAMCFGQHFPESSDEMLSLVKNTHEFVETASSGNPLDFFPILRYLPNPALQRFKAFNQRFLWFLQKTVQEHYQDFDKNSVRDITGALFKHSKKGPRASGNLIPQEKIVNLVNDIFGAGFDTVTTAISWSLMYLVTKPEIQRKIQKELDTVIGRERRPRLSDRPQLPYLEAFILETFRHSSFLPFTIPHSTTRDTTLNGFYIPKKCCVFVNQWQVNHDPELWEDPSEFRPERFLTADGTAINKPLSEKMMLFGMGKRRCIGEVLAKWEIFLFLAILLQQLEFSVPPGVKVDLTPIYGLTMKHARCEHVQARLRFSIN
Chain of Glucocorticoid receptor (Homo sapiens) (P04150 whole entry, looked up, the tested form may be a part): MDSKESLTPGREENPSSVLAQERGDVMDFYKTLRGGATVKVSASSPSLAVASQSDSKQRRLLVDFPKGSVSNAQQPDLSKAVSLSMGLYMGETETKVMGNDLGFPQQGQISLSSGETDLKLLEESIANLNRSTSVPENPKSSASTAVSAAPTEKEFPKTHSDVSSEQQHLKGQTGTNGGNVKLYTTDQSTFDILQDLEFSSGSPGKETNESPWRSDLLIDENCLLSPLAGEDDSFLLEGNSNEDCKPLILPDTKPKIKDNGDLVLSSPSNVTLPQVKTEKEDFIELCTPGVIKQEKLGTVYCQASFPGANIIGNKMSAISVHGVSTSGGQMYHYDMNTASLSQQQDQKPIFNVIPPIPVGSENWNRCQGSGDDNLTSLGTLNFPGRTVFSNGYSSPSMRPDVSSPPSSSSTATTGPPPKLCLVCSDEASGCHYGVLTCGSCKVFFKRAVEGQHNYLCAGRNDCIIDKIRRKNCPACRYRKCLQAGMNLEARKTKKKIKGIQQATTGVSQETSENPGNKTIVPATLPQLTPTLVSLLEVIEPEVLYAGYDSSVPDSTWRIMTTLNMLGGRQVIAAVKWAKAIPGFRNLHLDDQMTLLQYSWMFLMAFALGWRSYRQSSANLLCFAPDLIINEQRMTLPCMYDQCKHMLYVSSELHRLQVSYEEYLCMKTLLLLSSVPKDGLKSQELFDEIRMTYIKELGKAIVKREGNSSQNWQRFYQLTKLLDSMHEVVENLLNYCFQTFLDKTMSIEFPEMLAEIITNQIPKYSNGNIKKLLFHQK
Chain of 3',5'-cyclic-AMP phosphodiesterase 4B (Homo sapiens) (Q07343 whole entry, looked up): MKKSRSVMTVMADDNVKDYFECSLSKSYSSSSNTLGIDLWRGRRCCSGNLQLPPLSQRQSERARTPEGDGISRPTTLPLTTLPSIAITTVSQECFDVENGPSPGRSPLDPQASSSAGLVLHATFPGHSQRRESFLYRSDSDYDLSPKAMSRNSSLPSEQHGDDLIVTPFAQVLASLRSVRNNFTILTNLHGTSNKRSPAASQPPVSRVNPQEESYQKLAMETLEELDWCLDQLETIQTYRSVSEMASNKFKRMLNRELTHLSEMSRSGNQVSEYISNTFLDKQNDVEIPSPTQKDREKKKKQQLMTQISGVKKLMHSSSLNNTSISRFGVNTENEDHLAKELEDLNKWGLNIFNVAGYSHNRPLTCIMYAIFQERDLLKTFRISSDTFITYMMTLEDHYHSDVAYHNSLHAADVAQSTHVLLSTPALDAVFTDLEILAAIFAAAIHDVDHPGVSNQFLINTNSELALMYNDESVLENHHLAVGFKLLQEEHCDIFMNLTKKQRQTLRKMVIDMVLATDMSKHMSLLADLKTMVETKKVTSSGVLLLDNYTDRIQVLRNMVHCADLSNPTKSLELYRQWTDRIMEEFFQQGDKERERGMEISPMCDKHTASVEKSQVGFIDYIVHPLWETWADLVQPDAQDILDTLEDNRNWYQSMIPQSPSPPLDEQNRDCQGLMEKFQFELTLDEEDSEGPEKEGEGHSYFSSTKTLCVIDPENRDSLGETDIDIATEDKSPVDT
Chain of Dual specificity protein kinase CLK4 (Homo sapiens) (Q9HAZ1 whole entry, looked up): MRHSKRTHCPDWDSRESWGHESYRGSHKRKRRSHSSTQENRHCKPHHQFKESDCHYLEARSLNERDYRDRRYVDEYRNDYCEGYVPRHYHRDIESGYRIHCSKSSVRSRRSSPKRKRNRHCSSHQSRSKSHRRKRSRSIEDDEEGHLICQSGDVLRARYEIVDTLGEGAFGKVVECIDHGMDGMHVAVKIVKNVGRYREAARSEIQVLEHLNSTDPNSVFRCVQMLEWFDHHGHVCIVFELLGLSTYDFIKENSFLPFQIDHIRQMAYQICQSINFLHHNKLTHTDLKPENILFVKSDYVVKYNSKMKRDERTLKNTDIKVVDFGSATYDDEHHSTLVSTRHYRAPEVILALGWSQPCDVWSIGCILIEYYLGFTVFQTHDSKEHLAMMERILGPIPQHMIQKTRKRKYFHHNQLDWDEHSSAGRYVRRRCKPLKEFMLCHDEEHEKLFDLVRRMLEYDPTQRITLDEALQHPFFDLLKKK
Chain of Lysosomal acid glucosylceramidase (Homo sapiens) (P04062 whole entry, looked up): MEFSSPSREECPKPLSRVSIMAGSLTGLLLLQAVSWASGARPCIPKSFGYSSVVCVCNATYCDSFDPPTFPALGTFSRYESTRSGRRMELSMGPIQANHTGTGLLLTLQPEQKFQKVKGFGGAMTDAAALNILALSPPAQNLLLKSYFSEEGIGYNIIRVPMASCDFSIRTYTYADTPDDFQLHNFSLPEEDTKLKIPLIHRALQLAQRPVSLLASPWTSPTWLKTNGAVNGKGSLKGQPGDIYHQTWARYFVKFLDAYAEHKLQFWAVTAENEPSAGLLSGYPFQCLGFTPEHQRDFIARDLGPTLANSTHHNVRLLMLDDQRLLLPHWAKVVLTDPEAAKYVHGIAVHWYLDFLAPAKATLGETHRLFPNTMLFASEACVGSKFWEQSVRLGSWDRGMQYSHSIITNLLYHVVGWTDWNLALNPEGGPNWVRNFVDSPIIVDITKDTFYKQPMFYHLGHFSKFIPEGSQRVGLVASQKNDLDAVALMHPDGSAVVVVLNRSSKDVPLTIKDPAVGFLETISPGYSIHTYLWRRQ
Chain of Cytochrome P450 3A4 (Homo sapiens) (P08684 whole entry, looked up): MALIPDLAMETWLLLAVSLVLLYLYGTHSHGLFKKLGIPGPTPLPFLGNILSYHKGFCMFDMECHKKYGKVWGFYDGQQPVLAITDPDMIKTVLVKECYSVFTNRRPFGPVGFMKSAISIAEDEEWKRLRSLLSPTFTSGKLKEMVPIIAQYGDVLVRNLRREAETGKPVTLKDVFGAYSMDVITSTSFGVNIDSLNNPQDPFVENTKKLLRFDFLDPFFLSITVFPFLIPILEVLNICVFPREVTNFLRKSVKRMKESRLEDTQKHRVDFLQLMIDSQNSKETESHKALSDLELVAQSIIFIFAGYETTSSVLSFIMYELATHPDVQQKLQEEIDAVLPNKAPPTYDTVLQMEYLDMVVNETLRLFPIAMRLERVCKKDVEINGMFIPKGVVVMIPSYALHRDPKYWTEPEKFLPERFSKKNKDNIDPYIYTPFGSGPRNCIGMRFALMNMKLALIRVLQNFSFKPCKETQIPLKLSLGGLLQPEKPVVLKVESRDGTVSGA
Chain of Ubiquitin carboxyl-terminal hydrolase 1 (Homo sapiens) (O94782 whole entry, looked up): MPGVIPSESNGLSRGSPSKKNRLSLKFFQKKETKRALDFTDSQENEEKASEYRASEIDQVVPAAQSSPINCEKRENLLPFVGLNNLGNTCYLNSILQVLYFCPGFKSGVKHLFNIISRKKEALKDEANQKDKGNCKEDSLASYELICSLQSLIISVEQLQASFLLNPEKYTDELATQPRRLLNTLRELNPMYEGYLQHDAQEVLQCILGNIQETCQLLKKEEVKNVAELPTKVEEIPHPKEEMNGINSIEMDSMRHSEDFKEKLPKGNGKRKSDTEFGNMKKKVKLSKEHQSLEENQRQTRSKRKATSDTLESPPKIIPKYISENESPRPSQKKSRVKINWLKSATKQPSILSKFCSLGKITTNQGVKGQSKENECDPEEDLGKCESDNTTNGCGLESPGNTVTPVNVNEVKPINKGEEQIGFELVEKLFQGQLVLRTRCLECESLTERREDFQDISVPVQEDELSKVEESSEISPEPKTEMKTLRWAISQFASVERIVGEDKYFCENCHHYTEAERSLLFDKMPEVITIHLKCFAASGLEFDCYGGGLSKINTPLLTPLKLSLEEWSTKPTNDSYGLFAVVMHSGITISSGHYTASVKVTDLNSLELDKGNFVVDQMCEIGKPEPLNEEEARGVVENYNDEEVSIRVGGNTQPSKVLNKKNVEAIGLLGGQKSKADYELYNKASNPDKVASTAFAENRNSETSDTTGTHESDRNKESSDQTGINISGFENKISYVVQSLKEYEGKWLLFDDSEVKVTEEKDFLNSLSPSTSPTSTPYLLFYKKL

Cc1ccccc1-c1nccc(Nc2ccc(F)cc2)n1
inactive: Potency [1] > 11.4 µM | activity change, negative = inhibition [2] -8.14% | activity change, negative = inhibition [3] -3.97% | activity, negative = inhibition [4] -11% | Potency [5] > 46 µM | Potency [6] > 46 µM | outcome [7] | Potency [8] | Potency [9] | Potency [10] | Potency [11] | Potency [12]

COc1cccc(-c2ccc3ncnc(N4CCN(C)CC4)c3c2)c1
active: Potency [13] 3.98 µM | Potency [8] 3.55 µM | Potency [9] 3.98 µM | Potency [10] 2.24 µM | Potency [11] 35.5 µM | Potency [12] 39.8 µM
inactive: Potency [1] > 11.4 µM | activity change, negative = inhibition [3] 13% | activity, negative = inhibition [4] -6.09% | Potency [5] > 46 µM | Potency [6] > 46 µM | outcome [7] | Potency [14] | Potency [15] | activity change, negative = inhibition [16] -0.228% | Potency [17]
8.77%: max response [16, 20]
10.1%: max response [16, 21]

CCNc1ncc2nc(CCc3ccccc3)c(=O)n(CCOC)c2n1
active: Potency [13] 2 µM | Potency [12] 35.5 µM
inactive: activity change, negative = inhibition [2] 0.721% | activity change, negative = inhibition [3] 2.18% | activity, negative = inhibition [4] -8.07% | Potency [5] > 9.22 µM | Potency [6] > 46 µM | outcome [7] | Potency [15] | Potency [11] | max response [18] 18.6%

O=c1c(-c2ccc(Cl)cc2)nc2cnc(Oc3ccccc3)nc2n1C1CC1
active: Potency [12] 35.5 µM
inactive: Potency [1] > 11.4 µM | activity change, negative = inhibition [2] -21% | activity change, negative = inhibition [3] -2.33% | activity, negative = inhibition [4] -4.95% | Potency [5] > 9.22 µM | Potency [6] > 46 µM | outcome [7] | Potency [14] | Potency [11]

Cc1nc2cnc(N3CCNCC3)nc2n(Cc2ccc(F)cc2)c1=O
active: Potency [13] 12.6 µM | Potency [12] 20 µM
14.9%: max response [16, 20]
19.5%: max response [16, 21]
inactive: Potency [1] > 11.4 µM | activity change, negative = inhibition [2] 7.46% | activity change, negative = inhibition [3] -14.9% | activity, negative = inhibition [4] 7.66% | Potency [5] > 9.22 µM | Potency [6] > 46 µM | outcome [7] | Potency [15] | activity change, negative = inhibition [16] 2.97% | Potency [11] | max response [18] 11.4%

COc1cccc(-c2nc(N3CCN(C)CC3)c3ccccc3n2)c1
active: Potency [8] 28.2 µM | Potency [12] 20 µM
inactive: Potency [1] > 11.4 µM | activity change, negative = inhibition [2] 11.5% | activity change, negative = inhibition [3] 12.1% | activity, negative = inhibition [4] -2.04% | Potency [5] > 46 µM | Potency [6] > 46 µM | outcome [7] | Potency [10] | Potency [11]

COc1ccccc1CNc1ncnc2ccc(-c3ccccc3CN(C)C)cc12
inactive: Potency [1] > 11.4 µM | activity change, negative = inhibition [2] -6.09% | activity, negative = inhibition [4] -9.28% | Potency [5] > 46 µM | Potency [6] > 46 µM | outcome [7] | Potency [15] | outcome [19] | activity change, negative = inhibition [16] 5.99% | Potency [17] | Potency [11]
3.46%: max response [16, 21]
-1.21%: max response [16, 20]
active: Potency [13] 15.8 µM | Potency [12] 10 µM

COc1ccc(Oc2ncc3nc(-c4cccs4)c(=O)n(CCC#N)c3n2)cc1
inactive: Potency [1] > 11.4 µM | activity change, negative = inhibition [2] -1.5% | activity change, negative = inhibition [3] -5.68% | activity, negative = inhibition [4] -11.5% | Potency [5] > 9.22 µM | Potency [6] > 46 µM | outcome [7] | Potency [14] | activity change, negative = inhibition [16] 2.6% | Potency [8] | Potency [9] | Potency [10] | Potency [17] | Potency [11] | max response [18] 18.3%
10.8%: max response [16, 20] | max response [16, 21]

COc1cccc(Cn2c(=O)c(C)nc3cnc(N4CCN(C)CC4)nc32)c1
7.13%: max response [16, 21]
inactive: Potency [1] > 11.4 µM | activity change, negative = inhibition [2] -0.444% | activity change, negative = inhibition [3] 5.99% | activity, negative = inhibition [4] -11.6% | Potency [5] > 9.22 µM | Potency [6] > 46 µM | outcome [7] | Potency [14] | activity change, negative = inhibition [16] -3.34% | Potency [8] | Potency [9] | Potency [10] | Potency [17] | Potency [11] | Potency [12]
13.5%: max response [16, 20]

COc1cccc(Cn2c(=O)c(C)nc3cnc(N4CCNCC4)nc32)c1
active: Potency [11] 28.2 µM | Potency [12] 35.5 µM
inactive: activity change, negative = inhibition [2] 4.85% | activity change, negative = inhibition [3] -10.9% | activity, negative = inhibition [4] -3.45% | Potency [5] > 9.22 µM | Potency [6] > 46 µM | outcome [7] | Potency [14]

COc1ccc(-n2c(=O)c(-c3cccc(C#N)c3)nc3cnc(N4CCNCC4)nc32)cc1
inactive: activity change, negative = inhibition [2] 6.83% | activity change, negative = inhibition [3] 5.29% | activity, negative = inhibition [4] 13.3% | Potency [5] > 9.22 µM | Potency [6] > 46 µM | outcome [7] | Potency [14] | activity change, negative = inhibition [16] 9.59% | Potency [8] | Potency [9] | Potency [10] | Potency [17] | Potency [11]
29.5%: max response [16, 21]
active: Potency [13] 15.8 µM | Potency [12] 25.1 µM
24%: max response [16, 20]
